What all share (type): functional
In experiment [1] the test system is Plasmodium falciparum. Kind of experiment: GSK_TCMDC: Inhibition of Plasmodium falciparum 3D7 in whole red blood cells, using parasite LDH activity as an index of growth. Test compounds present at 2uM.
The test system of experiment [2] is Plasmodium falciparum. Kind of experiment: GSK_TCMDC: Inhibition of Plasmodium falciparum Dd2 in whole red blood cells, using parasite LDH activity as an index of growth. Test compounds present at 2uM.
The subject of experiment [3] is HepG2. The experiment can be described thus: GSK_TCMDC: Percent inhibition of human HepG2 cell line. Test compounds present at 10uM.

The values that follow come from ChEMBL document CHEMBL1157539, “Thousands of chemical starting points for antimalarial lead identification” (Nature, 2010).

Consider `O=C(NC1CC1)c1ccc(N2CCC(COc3cccc(F)c3)CC2)nc1`, for which the Inhibition in experiment [1] stood at 89%; in experiment [2], 88%; in experiment [3] it was 0%.

Turning to `Cc1cccc(CNc2nc(C)cc(N[C@@H](Cc3ccccc3)C(=O)NCCOc3ccccc3)n2)c1.O=C(O)C(F)(F)F`, the Inhibition in experiment [1] was 93%; in experiment [2], 54%; in experiment [3] it was 28%.

As to `Br.N=C(N)Nc1nc(-c2cc(NC(=O)C(F)(F)F)cc([N+](=O)[O-])c2)cs1`, the Inhibition in experiment [1] amounted to 98%; in experiment [2], 51%; in experiment [3], 7%.

In the case of `O=C(O)C(F)(F)F.OCC1CCN(Cc2ccc(-c3ccc(-c4nc5cc(F)ccc5[nH]4)cc3)cc2)CC1`, the Inhibition in experiment [1] came to 100%; in experiment [2] it was 95%; in experiment [3], 17%.

Consider `Cc1ccccc1C1CCN(C2CCC(NC(=O)/C=C/c3ccc(C(F)(F)F)cc3F)CC2)CC1` (stereo not given), for which the Inhibition is given as 99% in experiment [1], 58% in experiment [2] and 72% in experiment [3].

As to `Cl.Fc1ccccc1COc1ccc(Nc2ncnc3ccc(-c4nnc(C(F)(F)F)o4)cc23)cc1Cl`, the Inhibition in experiment [1] came to 100%; in experiment [2] it was 46%; in experiment [3], 7%.

Take `CC(C)Sc1nc2c(c(=O)n1CCc1ccccc1)C1(CCCC1)Cc1ccccc1-2`: the Inhibition in experiment [1] is 100%; in experiment [2], 88%; in experiment [3] it was 0%.

Consider `Cc1cccc2nc(-c3cccc(-c4ccc(CN5CCCC5CN)cc4)c3)[nH]c12.O=C(O)C(F)(F)F` (stereo not given), for which the Inhibition in experiment [1] is recorded as 100%; in experiment [2], 47%; in experiment [3], 19%.

For the compound `O=C(NCCCCN1CCC(c2ccc([N+](=O)[O-])cc2)CC1)c1ccc(NC(=O)c2ccc(Cl)cc2)cc1`, the Inhibition in experiment [1] was 100%; in experiment [2], 55%; in experiment [3] it was 15%.

Turning to `Cn1nc(-c2cccc(CNCCc3cccs3)c2)c2cnc(NC3CCCC3)nc21`, the figures for the Inhibition in experiment [1], in experiment [2] and in experiment [3] were 97%, 0% and 8%, respectively.

For the compound `Cc1ccccc1C1CCN(C2CCC(NC(=O)c3cc(-c4ccccc4)oc3C)CC2)CC1` (stereo not given), the values for the Inhibition in experiment [1], in experiment [2] and in experiment [3] were 100%, 32% and 46%, respectively.

In the case of `CCCCC(CC)C(=O)C(NC(=O)[C@H](CSC(c1ccccc1)(c1ccccc1)c1ccccc1)NC(=O)OC(C)(C)C)C(=O)OC` (stereo not given in full), the figures for the Inhibition in experiment [1], in experiment [2] and in experiment [3] were 88%, 31% and 8%, respectively.

With `O=C(Nc1cccc(-c2cc(-c3c(Cl)cccc3Cl)no2)c1)c1cnc2ccccc2c1`, the figures for the Inhibition in experiment [1], in experiment [2] and in experiment [3] were 87%, 34% and 0%, respectively.

In the case of `CCOCCCNc1sc(S(=O)(=O)c2ccccc2)nc1S(=O)(=O)c1ccc(C)cc1`, the results for the Inhibition in experiment [1], in experiment [2] and in experiment [3] were 96%, 87% and 0%, respectively.

As for `CC(=O)c1c(CC(=O)O)c2ccccc2n1O`, the Inhibition in experiment [1] is given as 98%; in experiment [2] it was 0%; in experiment [3], 16%.

As for `Cl.O=S(=O)(c1ccc(OCc2ccc(Cl)cc2)cc1)c1cc2c(cc1OCc1ccccc1)CCN(C1CCC1)CC2`, the Inhibition in experiment [1] came out at 89%; in experiment [2], 13%; in experiment [3] it was 17%.

As to `CN1CC[C@@H](Oc2cc(Nc3nc(-c4ccc(C#N)cc4)cs3)ccc2Cl)C1.Cl`, the Inhibition in experiment [1] was 99%; in experiment [2], 24%; in experiment [3] it was 12%.

With `COc1ccc(CNCc2cccc(-c3csc(-c4nc5ccccc5[nH]4)c3)c2)cc1.O=C(O)C(F)(F)F`, the Inhibition in experiment [1] turned out to be 100%; in experiment [2] it was 22%; in experiment [3], 17%.

With `CCOc1ccc2c(=NN=Cc3cccc(OC)c3)cc(C)[nH]c2c1`, the values for the Inhibition in experiment [1], in experiment [2] and in experiment [3] were 97%, 81% and 38%, respectively.

For the compound `COc1ccc2c(=NN=Cc3cccnc3)cc(C)[nH]c2c1`, the results for the Inhibition in experiment [1], in experiment [2] and in experiment [3] were 85%, 12% and 0%, respectively.

Turning to `CCN(CC)CCCOc1ccc(Nc2nccc(-c3c(-c4cccc(NC(=O)c5c(F)cccc5F)c4)nn4ccccc34)n2)cc1F`, the figures for the Inhibition in experiment [1], in experiment [2] and in experiment [3] were 100%, 99% and 86%, respectively.

As for `O=C(/C=C/c1ccc(Cl)c(Cl)c1)NCCCCCN1CCN(C(=O)Nc2ccc(C(F)(F)F)cc2)CC1`, the Inhibition is 99% in experiment [1], 0% in experiment [2] and 26% in experiment [3].

Regarding `O=C(Nc1ccc(Cl)cc1)c1cc(Cl)ccc1NC(=O)C1(c2ccc(Cl)cc2)CCCC1`, the figures for the Inhibition in experiment [1], in experiment [2] and in experiment [3] were 85%, 29% and 13%, respectively.

For the compound `COC(=O)c1cccc(CNCc2ccc(-c3ccc(-c4nc5cccc(C)c5[nH]4)s3)cc2)c1.O=C(O)C(F)(F)F`, the Inhibition in experiment [1] worked out at 100%; in experiment [2], 64%; in experiment [3], 3%.

On to `COc1ccccc1N1CCN(C(C(=O)NCc2cccc(F)c2)c2ccc(C)cc2)CC1` (stereo not given), for which the Inhibition in experiment [1] was determined as 94%; in experiment [2] it was 80%; in experiment [3], 4%.

As to `FC(F)(F)c1ccc2[nH]c(-c3ccc(-c4ccc(CN5CCN(c6ccncc6)CC5)cc4)cc3)nc2c1.O=C(O)C(F)(F)F`, the Inhibition in experiment [1] was found to be 100%; in experiment [2], 99%; in experiment [3] it was 91%.

`CS(=O)(=O)O.FC(F)(F)COc1ccc2ccccc2c1CCNCCCCNCCc1c(OCC(F)(F)F)ccc2ccccc12`: the Inhibition was determined as 100% in experiment [1], 53% in experiment [2] and 99% in experiment [3].

For the compound `CC(=O)Nc1nc(C(=O)Nc2cccc(-c3ccc(-c4nc5cccc(C)c5[nH]4)cc3)c2)cs1`, the Inhibition in experiment [1] is given as 100%; in experiment [2] it was 61%; in experiment [3] it was 100%.

As for `CN(C)CCC=C1c2ccccc2Sc2c(O)cc(Cl)cc21.O=C(O)/C=C\C(=O)O`, the results for the Inhibition in experiment [1], in experiment [2] and in experiment [3] were 100%, 80% and 8%, respectively.

For `O=C(NCCc1ccccc1F)c1ccc(N2CCN(c3ccncc3)CC2)cn1.O=C(O)C(F)(F)F`, the Inhibition in experiment [1] was 93%; in experiment [2] it was 18%; in experiment [3] it was 8%.

The Inhibition is the percentage by which the read-out fell short of the control. A high value points to a response far below the control.
